Screening results from PubChem.
CYP2C19 inhib: inhibitors of human CYP2C19; inhibition, % at 5 µM; AID 778; P33261; 21% of 96,000 active; CYP2C19 Supersomes, luciferin-H EGE luminescence, 30 min;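 active = CYP2C19 inhibition above a set limit at 5 µM in the primary screen, cut at about 50% in these data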;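 note: plate controls were negative control wells for no effect and 2.5 mM tranylcypromine positive control for full effect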
sEH inhibitor: soluble epoxide hydrolase (human) inhibition. recombinant human sEH enzymatic activity assay. inhibition, % at 2 µM. 0.34% of 91,000 active. AID 707; in the data active = inhibition above about 80%
Target sequence (P34913 whole entry, looked up): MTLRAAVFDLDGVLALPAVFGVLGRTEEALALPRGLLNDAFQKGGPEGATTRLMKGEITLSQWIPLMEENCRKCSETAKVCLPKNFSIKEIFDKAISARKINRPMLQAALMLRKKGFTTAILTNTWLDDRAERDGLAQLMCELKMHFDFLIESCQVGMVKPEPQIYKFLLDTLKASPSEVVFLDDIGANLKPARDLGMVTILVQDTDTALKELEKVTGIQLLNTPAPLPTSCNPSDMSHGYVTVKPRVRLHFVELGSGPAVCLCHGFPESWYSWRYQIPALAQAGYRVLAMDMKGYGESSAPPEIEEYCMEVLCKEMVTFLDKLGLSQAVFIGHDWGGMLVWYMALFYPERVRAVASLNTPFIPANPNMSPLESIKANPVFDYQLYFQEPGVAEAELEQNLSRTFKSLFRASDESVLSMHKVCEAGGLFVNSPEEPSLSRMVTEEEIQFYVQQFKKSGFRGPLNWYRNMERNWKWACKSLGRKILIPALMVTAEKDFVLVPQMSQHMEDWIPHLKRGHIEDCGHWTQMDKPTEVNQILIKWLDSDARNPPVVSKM
CYP2C9 act: activators of human CYP2C9; P11712; recombinant CYP2C9, luciferin-H conversion, luminescence; hits give high values; factor 1 = untreated enzyme, 0 = blocked; activation factor at 5 µM; 1.4% of 96,000 active; AID 1024;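 active = activation factor of 2 or more for CYP2C9 at a 5 µM dose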;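 note: 0 = sulfaphenazole-blocked wells and 1 = vehicle-only wells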
sEH act: increases human soluble epoxide hydrolase activity; P34913; purified human sEH enzymatic activity, activator screen; activation, % at 2 µM; 0.04% of 91,000 active; in the data active = activation above about 37%
CYP2C9 inh: blocks human cytochrome P450 2C9 | P11712 | CYP2C9 Supersomes, luciferin-H conversion, luminescence | inhibition, % at 5 µM | 20% of 96,000 active;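 active = blocking of liver enzyme CYP2C9 beyond about 50% at 5 µM, limit read from the data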
CYP2C19 activ: activators of human cytochrome P450 2C19; P33261; activation factor at 5 µM; 96,000 tested, under 10 active; recombinant CYP2C19, luciferin-H EGE luminescence; hits give high values; 0 = fully inhibited enzyme, 1 = untreated enzyme; AID 1025;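 active = activation factor of at least 2 at 5 µM in the primary screen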;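 note: 0 = wells with 2.5 mM tranylcypromine and 1 = vehicle-only wells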
The depositor's hits bear a star; · = no result shown. Shown are actives, neighbours in structure and some others; about 27% of the full set was active somewhere.

SMILES | CYP2C19 inhib | sEH inhibitor | CYP2C9 act | sEH act | CYP2C9 inh | CYP2C19 activ
COc1cccc2cc(-c3nnc(SCC(=O)Nc4nc(C)cs4)n3C)oc12 | 19 | -3 | 0.9 | 2 | 13 | 0.8
COc1ccc(-c2cc(-n3c(C(F)(F)F)nc4ccccc43)n(CCC#N)n2)cc1 | 63* | · | 0.3 | · | 72* | 0.4
COc1ccc(OC)c(C(=O)CSc2nccc(-c3ccc(Br)cc3)n2)c1 | 11 | · | 0.2 | · | 79* | 0.9
Cc1onc(-c2ccccc2Cl)c1C(=O)N1CCN(c2nc3ccccc3s2)CC1 | 96* | · | 0.1 | · | 92* | 0
O=C(NCCc1ccc(Cl)cc1)C1CCC(=O)N1Cc1ccccc1Cl (stereo not drawn) | 36 | 7 | 0.6 | -4 | 44 | 0.6
O=C(CCCn1c(=O)c2sccc2n(CC(=O)OCc2ccccc2)c1=O)NCc1ccco1 | 51* | 14 | 1 | -15 | 2 | 0.5
COCCNCC(=O)NCC12CC3CC(CC(C3)C1)C2 | 4 | -1 | 1 | -2 | -2 | 1
COc1ccc(-c2n[nH]c(=S)n2Cc2ccco2)cc1 | -3 | 4 | 0.7 | -2 | 33 | 1
COc1ccc(S(=O)(=O)N(CC(=O)NCc2ccco2)c2ccccc2)cc1 | 56* | -1 | 0.6 | -1 | 42 | 0.4
O=[N+]([O-])c1cccc(-c2nc(-c3ccccc3)c(-c3cccs3)[nH]2)c1 | -6 | -10 | 1.2 | 8 | -18 | 1.1
COC(=O)c1c(NC(=O)c2nc3ncccn3n2)sc(C(=O)N(C)C)c1C | -10 | · | 1.1 | · | -6 | 1.1
O=C1C2C3C=CC(C3=C3CCCCC3)C2C(=O)N1Cc1ccccc1 (stereo not drawn) | 7 | · | 0.4 | · | 55* | 0.9
COC(=O)c1nc(-c2ccc(C)cc2)oc1N(C)C | 15 | 6 | 2.4* | -3 | -144 | 0.9
CCC(=O)Nc1nc(=S)ss1 | 23 | 1 | 0 | -2 | 99* | 0.8
Cc1ccc(-c2nc3sc4c(N)ncnc4c3c3c2CCCC3)cc1 | -1 | -20 | 0.9 | 20 | 11 | 1
O=C(COc1cc(O)c2c(=O)cc(-c3ccccc3)oc2c1)c1ccccc1 | 32 | -9 | 0.4 | 12 | 59* | 0.7
Cc1cc(NC(=O)CCC(=O)N(c2ccccc2)C(C(=O)NC2CCCCC2)c2cccs2)no1 (stereo not drawn) | · | -4 | · | 6 | · | ·
Cc1[nH]c2c(C)cccc2c(=O)c1Br | -3 | · | 1.2 | · | -20 | 1
O=C(C(Cc1ccccc1)N1C(=O)c2ccccc2C1=O)N1CCc2ccccc21 (stereo not drawn) | · | -2 | · | 2 | · | ·
CCc1cccc2c(C(=O)Cn3nnc(-c4ccc(OC)c(OC)c4)n3)c[nH]c12 | 71* | 9 | 0.4 | -11 | 62* | 0.3
Cc1nn(-c2ccccc2)c(Cl)c1C(=O)NCC(C)C | 69* | -14 | 0.4 | 16 | 63* | 0.3
O=C(NC1CCCC1)c1csc2c1CCCC2 | 5 | -6 | 1.2 | 7 | -22 | 1
CCOc1ccc(-n2c(SCC)nc3c(c2=O)SCC3)cc1 | -9 | · | 1.1 | · | -5 | 1.1
CC1(C)CC(=O)C2=C(C1)OC(N)=C(C#N)C2c1cccc(OC(=O)c2ccco2)c1 (stereo not drawn) | -15 | -2 | 0.2 | 3 | 76* | 1.1
Cn1c(=O)cc(OCC(=O)NCc2ccccn2)c2ccccc21 | 8 | 3 | 1.5 | -5 | -54 | 0.9
SMILES | CYP2C19 inhib | sEH inhibitor | CYP2C9 act | sEH act | CYP2C9 inh | CYP2C19 activ
Cc1cc(C)c2[nH]c(=O)c(CN(CC3CCCO3)S(=O)(=O)c3ccc4c(c3)OCCO4)cc2c1 (stereo not drawn) | 78* | 0 | 0.1 | 0 | 92* | 0.2
COc1cccc(CC(=O)NCC2COc3ccccc3O2)c1OC (stereo not drawn) | 64* | 3 | 0.7 | -3 | 28 | 0.4
CC(=O)Nc1ccc(N(C)S(C)(=O)=O)cc1 | -15 | -5 | 1 | 4 | -3 | 1.1
COc1ccc(CN(C)C(c2ccccc2)c2nnnn2-c2ccccc2C)c(OC)c1C (stereo not drawn) | 94* | 5 | 0.2 | -6 | 79* | 0.1
O=S(=O)(c1ccc2c(c1)OCCO2)N1CCC(n2cnc3cc(F)ccc32)CC1 | 78* | 4 | 0.6 | -1 | 43 | 0.2
COc1cc(C2CC(=O)Nc3ccccc3S2)cc(OC)c1OC (stereo not drawn) | 64* | · | 0.7 | · | 35 | 0.4
CC(=O)N1CCc2cc(S(=O)(=O)NC(C(=O)Nc3nc(C)cs3)C(C)C)ccc21 (stereo not drawn) | 2 | · | 1 | · | 2 | 1
CC(C)OCCCNC(=O)c1c(N)n(/N=C/c2cccs2)c2nc3ccccc3nc12 | 21 | 19 | 0.5 | -15 | 46 | 0.8
